Assay outcomes: PubChem, several laboratories
PTK2B oligo ant: antagonists of Pyk2 self-association, primary screen, Q293 cells, FERM NanoBiT luminescence, HTS; Protein-tyrosine kinase 2-beta (Homo sapiens), Q14289; stronger effect = lower value; z-score (the deposit names both 25 µM and 10 µM); 0.83% of 99,000 active; AID 1347419, 2020;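 active = Z-score of -3 or lower, scaled per plate to the spread of control and sample wells; inactive = z-score above -3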;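 also: negative z-score means lost luminescence so less FERM oligomerization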
CYP2C9 inh: blockers of cytochrome P450 2C9 activity – biochemical, luminescence, ADME assay, primary screen | P11712 | CYP2C9 Supersomes, luciferin-H conversion | inhibition, % at 5 µM | 20% of 96,000 active | AID 777, 2007;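 active = blocking of liver enzyme CYP2C9 beyond about 50% at 5 µM, limit read from the data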
CYP2C19 act: human CYP2C19 activators, primary screen, biochemical, luminescence; Cytochrome P450 2C19 (Homo sapiens), P33261; recombinant CYP2C19, luciferin-H EGE luminescence; stronger effect = higher value; 0 = fully inhibited enzyme, 1 = untreated enzyme; activation factor at 5 µM; 96,000 tested, under 10 active; AID 1025, 2008;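 active = activation factor of at least 2 at 5 µM in the primary screen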
Target sequence (P33261 whole entry, looked up): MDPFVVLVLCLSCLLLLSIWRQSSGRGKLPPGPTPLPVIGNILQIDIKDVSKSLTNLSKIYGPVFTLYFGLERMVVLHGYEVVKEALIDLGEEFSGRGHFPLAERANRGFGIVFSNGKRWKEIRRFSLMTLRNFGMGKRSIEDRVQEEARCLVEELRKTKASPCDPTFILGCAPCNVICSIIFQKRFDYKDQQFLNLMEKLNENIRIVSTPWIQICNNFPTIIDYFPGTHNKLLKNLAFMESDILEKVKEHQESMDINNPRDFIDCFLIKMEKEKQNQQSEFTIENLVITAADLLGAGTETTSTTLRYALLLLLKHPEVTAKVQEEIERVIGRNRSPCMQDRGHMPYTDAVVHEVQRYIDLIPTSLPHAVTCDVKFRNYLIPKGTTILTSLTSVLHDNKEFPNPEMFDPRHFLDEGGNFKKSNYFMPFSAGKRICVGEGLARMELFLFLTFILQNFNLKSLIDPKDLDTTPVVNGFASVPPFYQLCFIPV
CYP2C19 inh: blockers of cytochrome P450 2C19 activity – biochemical, luminescence, ADME assay, primary screen; 21% of 96,000 active; P33261; AID 778, 2007; inhibition, % at 5 µM; CYP2C19 Supersomes, luciferin-H EGE luminescence, 30 min;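 active = CYP2C19 inhibition above a set limit at 5 µM in the primary screen, cut at about 50% in these data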
CYP2C9 act: human CYP2C9 activators, primary screen, biochemical, luminescence; activation factor at 5 µM; recombinant CYP2C9, luciferin-H conversion; stronger effect = higher value; factor 1 = untreated enzyme, 0 = blocked; 1.4% of 96,000 active; AID 1024, 2008;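 active = activation factor of 2 or more for CYP2C9 at a 5 µM dose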
Cav3 T inh: Cav3.2 calcium influx blockers – cell-based, Fluo-4 calcium fluorescence, FDSS, MLSMR library, primary screen | B-score at 10 µM | Cav3.2-expressing cells; stronger effect = lower value | 4% of 100,000 active;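 active = single-dose well whose peak fluorescence ratio is a statistical outlier from its plate by either plate-standardised score or position-corrected B-score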
Each line names hits and unclear results; the compound was inactive in the other large screens. Shown are actives, neighbours in structure and some others; about 27% of the full set was active somewhere.

O=C(c1ccc(NC2=NC3CS(=O)(=O)CC3S2)cc1)N1CCc2ccccc2C1 (stereo unspecified)	none (no result: PTK2B oligo ant)
CCOc1ccc(S(=O)(=O)Nc2cccnc2)cc1	CYP2C9 inh 66, CYP2C19 inh 94
C/C(=N\NC(=O)c1cccc(F)c1)c1ccc(Br)s1	none
O=C(CNC(=O)c1cnccn1)Nc1ccc(F)c(F)c1F	none
N#Cc1ccccc1CSc1nc(N2CCCCC2)nc(N2CCCCC2)n1	none
O=C(Nc1cccc(F)c1)C1C2C=CC3(CN(CCCN4CCOCC4)C(=O)C13)O2 (stereo unspecified)	none (no result: PTK2B oligo ant)
COC(C[C@H]1O[C@H]1[C@H](O)COCc1ccccc1)OC	none (no result: PTK2B oligo ant, CYP2C9 inh, CYP2C19 act, CYP2C19 inh, CYP2C9 act)
Cc1ccccc1N1CCN(Cc2c[nH]c3ccccc23)CC1	CYP2C19 inh 56.0
Cn1c(=O)c(=O)n(C)c2cc(S(=O)(=O)N3CCN(C4CCCCC4)CC3)ccc21	CYP2C9 act 2.5 (no result: PTK2B oligo ant)
Cc1cc(C)n(-c2nc3ccccc3nc2N2CCN(C(=O)c3ccc(Cl)cc3)CC2)n1	CYP2C9 inh 60.4
CC(=O)c1ccc(NC(=O)C2CC(c3ccc(F)cc3)=NO2)cc1 (stereo unspecified)	none
Cn1ccc(O)c(C#N)c1=O	none (no result: PTK2B oligo ant, CYP2C9 inh, CYP2C19 act, CYP2C19 inh, CYP2C9 act)
CCOC(=O)C1=C(C)OC(N)=C(C#N)C1c1cc(F)ccc1F (stereo unspecified)	CYP2C19 inh 83.1
CCOC(=O)C1=C(C)N=C2SC(C)C(=O)N2C1c1cccc(F)c1 (stereo unspecified)	Cav3 T inh -6.5
COc1ccc(NC(=O)CSc2nc3ccccc3cc2Cc2ccccc2)cc1	CYP2C19 inh 85, Cav3 T inh -4.2
CC(C)COC(=S)Nc1ccccc1	CYP2C19 inh 78
Cc1ccc2nc(SCC(=O)N3CCOCC3)[nH]c2c1	CYP2C19 inh 68
Cc1ccc(CNC(=O)CCCn2c(=O)c3ccccc3n(CC(=O)NC3CCCC3)c2=O)cc1	CYP2C9 inh 75
Cc1nonc1OCC(C)(COc1nonc1C)NC(=O)c1ccccc1	none (no result: CYP2C9 inh, CYP2C19 act, CYP2C19 inh, CYP2C9 act)
O=C1/C(=C/c2ccccc2)CCCc2ccccc21	none
O=c1ccn(-c2cccc(C(F)(F)F)c2)nc1-c1ccn(-c2cccc(Cl)c2)n1	CYP2C9 inh 52, Cav3 T inh -5.7
COc1ccccc1Nc1nc(N)nc(CSc2ncccn2)n1	none
Oc1c(Cl)cc(Cl)cc1C=Nc1ccc2c(c1)OCCO2	Cav3 T inh -8.99
COCCn1nnnc1CN1C2CCCC1CC(NC(C)=O)C2 (stereo unspecified)	none
CCOC(=O)c1ccc(NC(=O)CSc2nc3cccnc3n2C)cc1	none (no result: CYP2C9 inh, CYP2C19 act, CYP2C19 inh, CYP2C9 act)
COc1cc(-c2nc(-c3ccccn3)no2)cc(OC)c1OC	none
O=C(COc1ccc([N+](=O)[O-])cc1)Nc1ccc(C(=O)NCc2cccnc2)cc1	none
CC(=O)Nc1ccc(S(=O)(=O)n2cnc3ccccc32)cc1	none
O=C(Cc1cccs1)Nc1ccc(C(=O)O)cc1	none
CC(=O)N(CN1C(=O)CCC1=O)c1cccc(Cl)c1	none (no result: CYP2C9 inh, CYP2C19 act, CYP2C19 inh, CYP2C9 act, Cav3 T inh)
CCOC(=O)CSC1=C(C#N)C(c2ccc(C)o2)CC(=O)N1 (stereo unspecified)	none (no result: PTK2B oligo ant, CYP2C9 inh, CYP2C19 act, CYP2C19 inh, CYP2C9 act)
O=C(CSc1nnc2n1CCCN2)c1ccc(Cl)cc1	none (no result: CYP2C9 inh, CYP2C19 act, CYP2C19 inh, CYP2C9 act, Cav3 T inh)
Cc1cc(OC(=O)c2cc(Cl)nc3ccccc23)ccc1Cl	none
Nc1nc(SCC(=O)NCCCO)nc2sc3c(c12)CCC3	none
O=c1[nH][nH]c(C(F)(F)F)c1C=NCc1ccc(Cl)cc1	CYP2C19 inh 58.1
O=C(Nc1cccc2ncccc12)c1cccnc1	none
COC(=O)[C@H](Cc1ccccc1)NC(=O)NCc1cccs1	CYP2C19 inh 63
O=S(=O)(Nc1ccc2c(c1)nc1n2CCN(Cc2ccccc2)C1)c1ccc(Cl)cc1	CYP2C9 inh 98, CYP2C19 inh 88
CCN(CC)c1ncnc2sc(C(=O)N3CCN(c4ccccc4)CC3)c(C)c12	CYP2C9 inh 62.5
CCCCCCn1c(=O)c(F)cn(Cc2ccc(OC)c([N+](=O)[O-])c2)c1=O	CYP2C9 inh 60
Cc1ccc(NC(=O)NC2=N/C(=C(/C#N)C(=O)N3CCCC3)c3ccccc32)cc1	CYP2C9 inh 98, CYP2C19 inh 89
COc1cc([N+](=O)[O-])ccc1NC(=O)C[n+]1ccccc1C	none
Cc1cccc(N2CCN(c3cccc(C)c3)C2c2cccnc2)c1	Cav3 T inh -4.8
C[C@@H]1NC(=O)c2cc([N+](=O)[O-])cc(I)c2OCC[C@@H](C(=O)NC(CC(=O)O)C(N)=O)NC(=O)[C@H](CC(N)=O)NC1=O (stereo partly specified)	none (no result: PTK2B oligo ant, CYP2C9 inh, CYP2C19 act, CYP2C19 inh, CYP2C9 act)
COc1ccc(CCNC(=O)COc2ccc(S(=O)(=O)N3CCOCC3)cc2)cc1OC	CYP2C9 inh 50.3, Cav3 T inh -4.33
COc1ccccc1NS(=O)(=O)c1ccc(Br)s1	CYP2C19 inh 92
O=C(c1ccc(F)cc1)C1CCN(CCn2c(=S)[nH]c3ccccc3c2=O)CC1	Cav3 T inh -4.82 (no result: PTK2B oligo ant, CYP2C9 inh, CYP2C19 act, CYP2C19 inh, CYP2C9 act)
CC(=O)Nc1ccc(OCC(O)CN2CCN(c3cc(Cl)ccc3C)CC2)cc1 (stereo unspecified)	CYP2C9 inh 60.8, CYP2C19 inh 83.7
Cn1c(=O)c2cn(Cc3ccc(Cl)cc3)cc2n(C)c1=O	CYP2C9 inh 58, CYP2C19 inh 63
CCOc1ccccc1NC(=O)COn1nnc2ccc(Cl)cc21	CYP2C19 inh 56.4
CCOC(=O)CC1=C(C(=O)OCC)C(c2ccc(OC)c(OC)c2)C(C#N)=C(N)O1 (stereo unspecified)	CYP2C9 inh 87.1, CYP2C19 inh 74.5
Cc1nc(SCc2c(F)cccc2Cl)c2c(=O)n(C)c(=O)n(C)c2n1	none (no result: PTK2B oligo ant)
OC(CN1CCN(Cc2ccc3c(c2)OCO3)CC1)c1c[nH]c2ccccc12 (stereo unspecified)	none
Cc1cc2c(c(=O)o1)C1(C(=O)N(C)c3ccccc31)C(C#N)=C(N)O2 (stereo unspecified)	none
CCc1ccc(S(=O)(=O)NCCc2csc(-c3cccnc3)n2)s1	CYP2C9 inh 89.4, CYP2C19 inh 94.2 (no result: PTK2B oligo ant)
CCn1c(Cc2c(C)[nH]c3ccccc23)n[nH]c1=S	CYP2C19 inh 90.8
CC/C(=C\C1CCCCC1)C(NP(=O)(c1ccccc1)c1ccccc1)c1ccccc1 (stereo unspecified)	none (no result: PTK2B oligo ant, CYP2C9 inh, CYP2C19 act, CYP2C19 inh, CYP2C9 act)
C/C=C\C(=O)Nc1cccc(C2=NOC3(C2)C[C@H](C(N)=O)N(C(=O)[C@H]2CCC(=O)N2)C3)c1 (stereo partly specified)	none (no result: PTK2B oligo ant, CYP2C9 inh, CYP2C19 act, CYP2C19 inh, CYP2C9 act)
N#C/C(=C\c1ccc(O)c(O)c1)S(=O)(=O)c1ccccc1	none
O=C(Nc1ccccc1N1CCOCC1)c1ccccc1NS(=O)(=O)c1ccc(F)c(F)c1	CYP2C9 inh 80.7, Cav3 T inh -3.96
Cn1c(=O)c2c(nc(NCc3ccco3)n2C/C=C/c2ccccc2)n(C)c1=O	PTK2B oligo ant -3, CYP2C19 inh 74
